Screening data (PubChem)
Rows were chosen to be rich in hits. Some 1.3% of all compounds tested hit in one or more screens of this group.
AmpC detergent – qHTS Inhibitors of AmpC Beta-Lactamase (assay with detergent); AmpC hydrolysis of nitrocefin, absorbance 480 nm, 0.01% Triton; Potency, µM (titrated, usually from 114 µM), for the others: top-dose activity change, negative = inhibition, actives largely listed as inhibitors; 0.041% of 370,000 active;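 note: 0% = no-compound wells and -100% = no-enzyme wells; nearly all actives have a fitted effect of over 25% in size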
Target sequence (P00811 whole entry, looked up): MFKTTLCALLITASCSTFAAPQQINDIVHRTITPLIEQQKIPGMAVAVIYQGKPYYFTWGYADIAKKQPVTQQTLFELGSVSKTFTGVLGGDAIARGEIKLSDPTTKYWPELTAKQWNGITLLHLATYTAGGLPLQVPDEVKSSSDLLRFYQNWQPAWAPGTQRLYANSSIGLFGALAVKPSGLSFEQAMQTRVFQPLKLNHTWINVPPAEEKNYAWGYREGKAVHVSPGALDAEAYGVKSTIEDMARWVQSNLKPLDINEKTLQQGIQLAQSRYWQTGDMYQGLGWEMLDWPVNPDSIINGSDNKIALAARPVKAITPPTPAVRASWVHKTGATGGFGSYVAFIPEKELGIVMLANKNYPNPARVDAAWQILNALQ
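AmpC (5.3 nM in the dispensed reagent) in 20 mM phosphate pH 7.0 with 0.01% (detergent screen) or 0.0001% Triton X-100 was preincubated with compounds for 15 min at room temperature. Nitrocefin was then added from an 800 uM solution, and hydrolysis was followed at 480 nm.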
SARS PLP yeast – qHTS of Yeast-based Assay for SARS-CoV PLP. AID 485353, 2010. S. cerevisiae expressing SARS-CoV PLpro, growth rescue. Potency, µM (highest dose often 32.9 µM), without a hit: at the highest dose activity, positive = growth rescue, hits mostly activators. 0.19% of 330,000 active; calls by dose curve; note: 0% is about no effect; nearly all actives have a fitted effect of over 55% in size
AmpC no deterg – qHTS Inhibitors of AmpC Beta-Lactamase (assay without detergent); Potency, µM (top dose mostly 57.1 µM), without a hit: at the highest dose activity change, negative = inhibition, actives largely listed as inhibitors; AmpC nitrocefin hydrolysis, absorbance 480 nm, 0.0001% Triton; P00811; 0.52% of 330,000 active;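 note: plate controls were no compound for no effect and no enzyme for full effect; nearly all actives have a fitted effect of over 20% in size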
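AmpC (5.3 nM in the dispensed reagent) in 20 mM phosphate pH 7.0 with 0.01% (detergent screen) or 0.0001% Triton X-100 was preincubated with compounds for 15 min at room temperature. Nitrocefin was then added from an 800 uM solution, and hydrolysis was followed at 480 nm.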
AMA1-RON2 inh – qHTS for Inhibitors of AMA1-RON; Towards Development of Antimalarial Drug Lead: Primary Screen | Plasmodium falciparum AMA1 (3D7) - RON2 peptide interaction | 0.2% of 360,000 active | AlphaScreen AMA1-biotinylated RON2 peptide binding | Potency, µM (highest dose often 58.2 µM), for inactives: at the highest dose activity change, negative = inhibition, usual class: inhibitors;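 note: 0% = vehicle wells and -100% = peptide control; nearly all actives have a fitted effect of over 45% in size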
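AMA1 (3D7) with his tag at 25 nM final met compounds first, then biotinylated RON2 peptide at 25 nM; detection used donor plus acceptor beads, 10 µg/mL apiece, read by AlphaScreen after 30 min at room temperature.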
VACV Venus inh – qHTS for Stage-Specific Inhibitors of Vaccinia Orthopoxvirus: Venus Reporter Primary qHTS; Vaccinia virus Venus reporter expression, fluorescence; Potency, µM (highest dose often 36.5 µM), without a hit: at the highest dose activity change, negative = inhibition, actives largely listed as inhibitors; 0.46% of 330,000 active; AID 720580, 2013; calls by dose curve; tested in A549 cells; note: % is set by controls: 0 for no effect and ±100 for the full control effect; nearly all actives have a fitted effect of over 30% in size
Vaccinia mCherry – qHTS for Stage-Specific Inhibitors of Vaccinia Orthopoxvirus: mCherry Reporter Primary qHTS; AID 720579, 2013; 0.63% of 310,000 active; Vaccinia virus mCherry reporter infection, fluorescence; Potency, µM (doses to about 36.5 µM), for the others: at the highest dose activity change, negative = inhibition, actives largely listed as inhibitors; calls by dose curve; tested in A549 cells; note: % is set by controls: 0 for no effect and ±100 for the full control effect; nearly all actives have a fitted effect of over 35% in size
Starred values were filed as active, the others as inactive; i = inactive; ? = inconclusive; nt = no result given; ! = a repeat was not active; [ ] = another dose, or the depositor's remark. Unless noted, calls come from the whole dose curve; as a rule, active = well fitted curve in the direction sought with a large enough effect; inconclusive = small, poorly fitted or top-dose-only effect, or another doubt; inactive = no such curve, though single readings can be large; an effect the other way counts as inactive or inconclusive. Potency is the fitted concentration of half-maximal effect.

SMILES	AmpC detergent	SARS PLP yeast	AmpC no deterg	AMA1-RON2 inh	VACV Venus inh	Vaccinia mCherry
NC1=NC[C@@H](Cc2ccc(O)cc2)N1CCc1cc(C(F)(F)F)cc(C(F)(F)F)c1	1.1%	-0.7%	12.4%	13.9%	-19.8%	-0.5%
CCCOc1ccc(C(=O)NNC(=S)NC(=O)c2ccccc2[N+](=O)[O-])cc1	-3.1%	-2.4%	-32.5%	61.1%	-18.4%	-0.5%
COc1ccc(-c2ccc(OC)cc2)cc1	-10.0%	10.8%	-1.1%	10.0%	-1.0%	-17.6%
O=C(CN1CCN(C/C=C/c2ccccc2)CC1)NC(=O)NC1CCCCC1	-3.4%	-1.3%	156.4%	40.7%	-12.0%	-18.4%
S=C(N/N=C/c1ccc2ncccc2c1)Nc1ccccc1	2.5%	2.7%	-34.0%	74.2%	11.2µM*	7.94µM*
C(=N\Nc1nc2ccccc2[nH]1)/c1ccc2ncccc2c1	5.5%	-1.0%	-29.2%	37.4%	0.891µM*	1.58µM*
CN(C)c1ccc(C2CNC(c3ccc(Cl)c([N+](=O)[O-])c3)c3[nH]c4ccccc4c32)cc1 (stereo not given)	?	-1.2%	-20.9%	20µM*	nt	nt
COc1ccccc1NC(C)C(=O)c1c[nH]c2ccccc12 (stereo not given)	nt	nt	nt	nt	-10.3%	i
COc1ccc2[nH]c3c(c2c1)CCN1C(=O)C(CC(=O)NCCc2ccccn2)C[C@H](C(=O)N2CCCCC2)[C@@]31CCc1ccccc1 (stereo not given in full)	nt	-2.2%	241.7%	2.7%	-28.4%	?
O=C(CNC(=O)c1ccccc1)N/N=C/c1ccc([N+](=O)[O-])s1	-14.4%	5.7%	-26.7%	4.9%	10µM*	10µM*
O=c1cc2nc(-c3ccccc3F)nc(SCc3ccc(Br)cc3)n2[nH]1	3.6%	nt	nt	nt	4.0%	-14.8%
CC(C)N1CCc2c(sc(NC(=O)C3CCCCC3)c2C(N)=O)C1	4.6%	-3.0%	-15.1%	5.6%	12.6µM*	?
COc1ccc(CN(Cc2cccn2C)S(=O)(=O)c2ccccc2)cc1	-4.4%	-1.6%	-24.8%	?	-6.8%	-9.4%
CCC1(C)Cc2c(sc3nc(SC)n(-c4ccc(C)cc4)c(=O)c23)CO1 (stereo not given)	1.0%	nt	nt	nt	2.1%	-5.6%
COc1ccc(C(CCNC(C)c2ccccc2)c2ccc(F)cc2)cc1 (stereo not given)	?	9.9%	5.2%	-2.1%	?	11.2µM*
O=[N+]([O-])c1ccc(N/N=C2\CC3CC=CC23)c([N+](=O)[O-])c1 (stereo not given)	4.7%	3.3%	-13.1%	14.1µM*	1.6%	-1.0%
O=C(Cc1ccc(-n2c(=O)c3sccc3n(CC(=O)Nc3ccccc3)c2=O)cc1)NCc1ccco1	3.4%	-0.2%	-20.0%	5.2%	-17.4%	i
O=C(Nc1ccc(S(=O)(=O)NC2=NCCCCC2)cc1)c1ccc([N+](=O)[O-])s1	-5.2%	-19.9%	-40.9%	-0.7%	11.2µM*	12.6µM*
C#CCN(Cc1ccc(OC)cc1)S(=O)(=O)C=C	nt	nt	nt	nt	28.2µM*	?
COc1cc(OC)c(-c2nn3c(-c4ccco4)nnc3s2)cc1OC	-6.9%	-3.3%	163.5%	-6.1%	?	11.2µM*
O=C(c1n[nH]c(=O)c2ccccc12)N1CCN(S(=O)(=O)c2ccccc2Cl)CC1	-27.8%	5.0%	-24.0%	1.8%	nt	nt
O=C1ON=C(c2ccc([N+](=O)[O-])cc2)/C1=C/c1ccccc1O	-5.9%	1.7%	-35.5%	-6.8%	-15.2%	-0.5%
Cc1ccccc1NC(=O)CC1SC(=O)N(c2ccccc2)C1=O (stereo not given)	2.6%	-14.0%	-22.4%	73.5%	13.2%	3.8%
Cc1ccc(/C=C2/C(=O)NC(=O)N(CCc3ccc(F)cc3)C2=O)o1	-2.1%	?	-36.3%	-2.8%	3.7%	nt
Cc1ccc(O)c(-c2[nH]ncc2C(=O)c2ccc(Cl)cc2)c1	1.0%	-1.0%	-28.5%	87.2%	-26.1%	?
SMILES	AmpC detergent	SARS PLP yeast	AmpC no deterg	AMA1-RON2 inh	VACV Venus inh	Vaccinia mCherry
CN(C)S(=O)(=O)c1ccc(C(=O)OCn2nnc3ccccc3c2=O)cc1	1.5%	-7.4%	10µM*	-7.6%	-5.5%	-13.6%
COc1cc(C(=O)NC(=S)Nc2ccccc2N2CCOCC2)cc(OC)c1OC	-2.9%	-8.5%	15.8µM*	25.5%	nt	nt
CCN1C(=O)C(CC(=O)Nc2ccc(OC)cc2)N(CCCN2CCN(c3ccc(OC)cc3)CC2)C1=S (stereo not given)	?	3.7%	100.4%	-6.6%	?	10µM*
Cc1cnc(SCc2ccccn2)nc1C1CCCN(C(=O)c2coc3c2C(=O)CCC3)C1 (stereo not given)	nt	nt	nt	nt	-20.2%	-23.6%
CCCCC(CC)C(=O)Nc1ncc([N+](=O)[O-])s1 (stereo not given)	-0.9%	0.2%	11.1%	15.7%	?	10µM*
COCC(=O)Nc1cc(C(=O)N2CCC(c3ccccc3)CC2)cc2nc(-c3ccccc3)n(C)c12	nt	nt	nt	nt	-1.9%	i
Cc1cccc(CC(=O)OCn2nnc3ccccc3c2=O)c1	-18.8%	-13.2%	10µM*	-3.3%	4.6%	7.4%
Nc1ccn(C2OC(CO)C(O)C2O)c(=O)n1 (stereo not given)	nt	nt	nt	nt	-25.5%	0.0891µM*!
Cc1ccn2c(NCc3ccc4c(c3)OCO4)c(-c3ccc(O)cc3)nc2c1	?	7.94µM*	-3.8%	1.3%	nt	nt
C#CCOCCOCCOCCNc1nc(N2CCN(C(=O)CCCCCCCCCCNC(=O)[C@H](CO)n3cc(CCCCCN)nn3)CC2)nc(N2CCN(C(=O)CCCCCCCCCCNC(=O)[C@H](CCCN=C(N)N)n3cc(C[C@@H](C)CC)nn3)CC2)n1	3.8%	3.3%	269.0%	nt	nt	nt
Nc1ncn([C@@H]2O[C@H](CO)[C@@H](O)[C@H]2O)c(=O)n1	?	nt	-7.0%	-0.1%	6.31µM*	2.82µM*!
CCSc1nnc(NC(=O)NC(C)(C(F)(F)F)C(F)(F)F)s1	?	-14.5%	-4.6%	29.1%	?	-21.2%
CCN1C(=O)C(CC(=O)Nc2ccc(OC)cc2)N(Cc2cccnc2)C1=S (stereo not given)	-16.0%	0.1%	11.3%	11.9µM*	-11.8%	-13.7%
COc1ccc(CN(C(=O)CSc2nnc(-c3c[nH]c4ccccc34)o2)c2ccc(F)cc2)cc1OC	-1.5%	9.6%	-4.5%	-21.6%	10µM*	10µM*
Nc1ccn([C@@H]2O[C@H](CO)[C@@H](O)[C@@H]2O)c(=O)n1	-11.3%	1.1%	-22.7%	-2.9%	?	0.501µM*
O=C(CNC(=O)c1ccc(F)cc1)N/N=C/c1cc(Br)ccc1OCc1ccccc1	-2.0%	9.5%	?	31.7%	nt	nt
OC(c1ccccc1)c1ncc(-c2ccc(Oc3ccccc3)cc2)[nH]1 (stereo not given)	nt	nt	nt	-0.3%	?	15.8µM*
CCN1CCC(O)(/C=C/c2ccc(C(C)C)cc2)C(C(=O)/C=C/c2ccc(C(C)C)cc2)C1 (stereo not given)	nt	nt	nt	-24.6%	?	11.2µM*
O=C(N/N=C/c1cccc(C(F)(F)F)c1)c1cc2c(s1)-c1ccccc1CC2	-3.8%	1.6%	0.159µM*	0.5%	-14.4%	nt
CCCCc1ccc(NC(=O)CSc2nc3ccccc3nc2N2CCOCC2)cc1	22.9%	nt	nt	nt	-1.4%	-6.1%
